Test systems include SK-MEL-2 melanoma; EKVX NSCLC; SN12C renal; UO-31 renal; TK-10 renal; ACHN renal; CAKI-1 renal; A498 renal; CCRF-CEM leukemia; MOLT-4 leukemia; SR leukemia; RPMI-8226 leukemia; OVCAR-8 ovarian; OVCAR-5 ovarian; OVCAR-4 ovarian; SK-OV-3 ovarian; IGROV1 ovarian; OVCAR-3 ovarian; HS 578T breast; NCI/ADR-RES ovarian.
Test in all cases: NCI-60 one-dose screen, 48 h (100 = growth as untreated, 0 = no growth, -100 = all killed)
What all share (conditions): 10 µM unless noted

The panel holds about 83,000 compounds, 20% with a hit somewhere; the sample as a whole holds those more often.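 48-hour exposure, single concentration, 96-well plates; percent growth endpoint where 0 means no net growth. Active: below 10.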 Values without a mark were called inactive. Calls of active or inactive are those of the source.

As to `OCCn1cc(-c2nc(-c3c[nH]c4ncccc34)cs2)c2ccccc21`, the growth is 98.6% in the assay on SK-MEL-2 melanoma; 32% in the assay on EKVX NSCLC; 80% in the assay on SN12C renal; 37.8% in the assay with UO-31 renal; 82.5% in the assay with TK-10 renal; 69.3% in the assay on ACHN renal. Also, the growth was 73.7% in the assay on CAKI-1 renal; 34.7% in the assay with A498 renal; 84.8% in the assay on CCRF-CEM leukemia; 71.2% in the assay on MOLT-4 leukemia; 53.5% with SR leukemia; 57.8% in the assay with RPMI-8226 leukemia. Moreover, the growth with OVCAR-8 ovarian is 90.4%; with OVCAR-5 ovarian, 90.5%; in the assay on OVCAR-4 ovarian, 51.7%; in the assay with SK-OV-3 ovarian it was 70.2%; in the assay on IGROV1 ovarian, 56.1%; with OVCAR-3 ovarian, 81.7%. Also, the growth is 71.3% in the assay on HS 578T breast and 94.6% in the assay on NCI/ADR-RES ovarian.
Take `Cn1c(=O)cc2c3c(c(NCCCO)ccc31)C(=O)c1ccccc1-2`: the growth with SK-MEL-2 melanoma is 73.9%; in the assay with EKVX NSCLC it was 73.2%; in the assay on SN12C renal, 46.8%; with UO-31 renal it was 13.1%; with TK-10 renal, 29.1%; with ACHN renal, 25.3%. Besides, the growth with CAKI-1 renal was 44.7%; in the assay with A498 renal it was 64.2%; in the assay on CCRF-CEM leukemia, 48.3%; with MOLT-4 leukemia, 19.2%; in the assay on SR leukemia, 13.4%; with RPMI-8226 leukemia it was 54.6%. The growth in the assay with OVCAR-8 ovarian was 33.2%; with OVCAR-5 ovarian it was 65.6%; with OVCAR-4 ovarian it was 47.7%; in the assay with SK-OV-3 ovarian it was 51.6%; in the assay with IGROV1 ovarian, 41.8%; in the assay on OVCAR-3 ovarian it was 54.4%. In addition, the growth in the assay with HS 578T breast was 60.2%; in the assay with NCI/ADR-RES ovarian, 57.1%.
On to `COC(=O)c1c2c(c(C)[n+]([O-])c1C)C(=O)C(NCc1cccc(OC)c1)=CC2=O`, for which the growth with SK-MEL-2 melanoma was 64.3%; in the assay on EKVX NSCLC it was 57.2%; in the assay with SN12C renal it was 2.9% (active); in the assay with UO-31 renal it was 76.8%; in the assay on TK-10 renal, 104%; in the assay with ACHN renal, 47.8%. Besides, the growth is 55.7% with CAKI-1 renal; 108% in the assay with A498 renal; 16.3% in the assay with CCRF-CEM leukemia; 3.8% (active) with MOLT-4 leukemia; 17.6% with SR leukemia; 33.1% with RPMI-8226 leukemia. For the same compound, the growth in the assay on OVCAR-8 ovarian was -4.96% (active); in the assay with OVCAR-5 ovarian, 67.6%; with OVCAR-4 ovarian, -28.6% (active); in the assay on SK-OV-3 ovarian, 89.6%; in the assay on IGROV1 ovarian, 12.3%; with OVCAR-3 ovarian, -12.1% (active). Besides, the results for the growth with HS 578T breast and with NCI/ADR-RES ovarian were 82.7% and 8.5% (active), respectively.
Regarding `Cc1ccc(CNc2ccc3nc(CCC4CCCCC4)[nH]c3c2)cc1`, the growth was 58.8% in the assay with SK-MEL-2 melanoma; 53.4% with EKVX NSCLC; 45.7% with SN12C renal; 23.8% in the assay with UO-31 renal; 54.8% with TK-10 renal; 47.8% in the assay with ACHN renal. The growth with CAKI-1 renal was 35.8%; with A498 renal, 57.5%; with CCRF-CEM leukemia, 39.9%; with MOLT-4 leukemia, 19.5%; in the assay with SR leukemia, 12.8%; in the assay with RPMI-8226 leukemia, -24.6% (active). The growth in the assay with OVCAR-8 ovarian was 56.4%; with OVCAR-5 ovarian, 57.8%; in the assay on OVCAR-4 ovarian it was 11%; with SK-OV-3 ovarian, 60.3%; with IGROV1 ovarian, 25.6%; with OVCAR-3 ovarian, 28.6%. The results for the growth with HS 578T breast and with NCI/ADR-RES ovarian were 55.7% and 40.4%, respectively.
With `O=S(=O)(Nc1cc(Cl)ccc1Cl)c1ccc(-c2cnc(C3CC3)o2)cc1`, the growth was 39% with SK-MEL-2 melanoma; 58.7% with EKVX NSCLC; 60.3% with SN12C renal; 49.6% in the assay with UO-31 renal; 60% in the assay on TK-10 renal; 34.2% in the assay with ACHN renal. Further, the growth in the assay on CAKI-1 renal is 33.5%; with A498 renal it was -7.01% (active); in the assay with CCRF-CEM leukemia it was 20%; in the assay with MOLT-4 leukemia it was 44.1%; in the assay on SR leukemia, 16.5%; in the assay with RPMI-8226 leukemia, 31%. Also, the growth with OVCAR-8 ovarian was 56.2%; in the assay on OVCAR-5 ovarian, 72.1%; with OVCAR-4 ovarian, 52.5%; with SK-OV-3 ovarian, 52%; in the assay with IGROV1 ovarian, 39.3%; in the assay on OVCAR-3 ovarian, 5.34% (active). The values for the growth in the assay on HS 578T breast and in the assay on NCI/ADR-RES ovarian were -2.43% (active) and 26%, respectively.
As for `CCOc1nc(-c2ccccc2)cc2c(O)c(C(=O)N/N=C/c3ccccc3)[nH]c(=O)c12`, the growth is 36.5% in the assay with SK-MEL-2 melanoma; 96.1% in the assay on EKVX NSCLC; 110% in the assay with SN12C renal; 93.2% in the assay on UO-31 renal; 151% with TK-10 renal; 107% in the assay on ACHN renal. Also, the growth was 104% in the assay with CAKI-1 renal; 91.3% in the assay on A498 renal; 106% in the assay with CCRF-CEM leukemia; 79.7% in the assay with MOLT-4 leukemia; 95.2% in the assay with SR leukemia; 97.6% in the assay on RPMI-8226 leukemia. Moreover, the growth in the assay with OVCAR-8 ovarian was 106%; in the assay on OVCAR-5 ovarian, 111%; in the assay with OVCAR-4 ovarian it was 119%; in the assay with SK-OV-3 ovarian it was 109%; in the assay with IGROV1 ovarian it was 36%; in the assay on OVCAR-3 ovarian, 103%. The growth in the assay with HS 578T breast and with NCI/ADR-RES ovarian was 104% each time.
On to `CCOC(=O)c1cc2c(n1Cc1cc(OC)c(OC)c(OC)c1)-c1nc(N)sc1CCC2`, for which the growth in the assay with SK-MEL-2 melanoma was 32.6%; in the assay on EKVX NSCLC it was 65.6%; in the assay on SN12C renal, 88.5%; in the assay with UO-31 renal it was 57%; in the assay with TK-10 renal it was 74.4%; in the assay on ACHN renal, 77.2%. In addition, the growth in the assay on CAKI-1 renal is 55.9%; in the assay with A498 renal, 7.34% (active); with CCRF-CEM leukemia, 41.1%; in the assay with MOLT-4 leukemia, 66.7%; in the assay with SR leukemia it was 5.15% (active); with RPMI-8226 leukemia, 75.9%. Further, the growth in the assay on OVCAR-8 ovarian is 55.4%; in the assay on OVCAR-5 ovarian, 98.3%; in the assay on OVCAR-4 ovarian it was 65%; with SK-OV-3 ovarian it was 29.3%; in the assay on IGROV1 ovarian, 50.8%; in the assay with OVCAR-3 ovarian, 21.1%. Besides, the figures for the growth in the assay on HS 578T breast and in the assay on NCI/ADR-RES ovarian were 55.7% and 20.8%, respectively.
Consider `CCC(=C(c1ccc(OCCN2CCCCC2)cc1)c1ccc(OCCN2CCCCC2)cc1)c1ccc(Cl)cc1`, for which the growth in the assay with SK-MEL-2 melanoma was -76.1% (active); with EKVX NSCLC, -82.1% (active); in the assay with SN12C renal it was -94.9% (active); with UO-31 renal it was -94.5% (active); in the assay with TK-10 renal, -84.7% (active); in the assay on ACHN renal, -99.7% (active). Moreover, the growth in the assay on CAKI-1 renal was -95.6% (active); with A498 renal it was -81.4% (active); in the assay on CCRF-CEM leukemia it was -74.4% (active); in the assay with MOLT-4 leukemia, -68.2% (active); in the assay with SR leukemia, -49% (active); in the assay on RPMI-8226 leukemia it was -59.8% (active). Besides, the growth in the assay on OVCAR-8 ovarian was -75.4% (active); in the assay with OVCAR-5 ovarian, -95.4% (active); in the assay with OVCAR-4 ovarian, -90.2% (active); in the assay with SK-OV-3 ovarian, -85.7% (active); in the assay with IGROV1 ovarian it was -87.9% (active); in the assay with OVCAR-3 ovarian, -83.9% (active). In addition, the figures for the growth in the assay with HS 578T breast and with NCI/ADR-RES ovarian were -77.1% (active) and -84.6% (active), respectively.

These data come from PubChem BioAssay (NCI).
